Screens: PubChem, several laboratories
The list is not random: actives were taken first. Their share in the collection is about 4.7%.
KLK7 zymogen act – proKLK7 (human) activation, primary screen. purified proKLK7, EDANS-DABCYL substrate fluorescence; 100% is mature enzyme control, 0% vehicle. AID 652039. 370,000 tested, 0.9% active. P49862. activation, % at 7 µM;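 active = activation above the mean of all tested compounds plus 3 SD, computed per campaign excluding outliers beyond control limits, cut at about 13% in these data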
rCAG binder – binds r(CAG) RNA repeats; r(CAG) RNA repeat, TO-PRO-1 dye displacement fluorescence; inhibition, % at 3 µM; 370,000 tested, 1.3% active; AID 651821;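 active = inhibition above the plate cutoff, the mean of all test compounds on that plate plus 3 SD, cut at about 35% in these data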;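 note: higher means more dye released from RNA so lower well fluorescence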
DSG3 Ab inh – blocks pemphigus antibody binding to human desmoglein-3; P32926; DSG3-coupled beads, scFv-anti-DSG3-GFP binding, flow cytometry; stronger effect = lower value; binding (percent of control), % at 10 µM; 310,000 tested, 0.48% active;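 active = binding more than 3 SD below its plate's average and above zero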;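 note: hits lower antibody fragment binding to DSG3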
Target sequence (P32926 whole entry, looked up, the tested form may be a part): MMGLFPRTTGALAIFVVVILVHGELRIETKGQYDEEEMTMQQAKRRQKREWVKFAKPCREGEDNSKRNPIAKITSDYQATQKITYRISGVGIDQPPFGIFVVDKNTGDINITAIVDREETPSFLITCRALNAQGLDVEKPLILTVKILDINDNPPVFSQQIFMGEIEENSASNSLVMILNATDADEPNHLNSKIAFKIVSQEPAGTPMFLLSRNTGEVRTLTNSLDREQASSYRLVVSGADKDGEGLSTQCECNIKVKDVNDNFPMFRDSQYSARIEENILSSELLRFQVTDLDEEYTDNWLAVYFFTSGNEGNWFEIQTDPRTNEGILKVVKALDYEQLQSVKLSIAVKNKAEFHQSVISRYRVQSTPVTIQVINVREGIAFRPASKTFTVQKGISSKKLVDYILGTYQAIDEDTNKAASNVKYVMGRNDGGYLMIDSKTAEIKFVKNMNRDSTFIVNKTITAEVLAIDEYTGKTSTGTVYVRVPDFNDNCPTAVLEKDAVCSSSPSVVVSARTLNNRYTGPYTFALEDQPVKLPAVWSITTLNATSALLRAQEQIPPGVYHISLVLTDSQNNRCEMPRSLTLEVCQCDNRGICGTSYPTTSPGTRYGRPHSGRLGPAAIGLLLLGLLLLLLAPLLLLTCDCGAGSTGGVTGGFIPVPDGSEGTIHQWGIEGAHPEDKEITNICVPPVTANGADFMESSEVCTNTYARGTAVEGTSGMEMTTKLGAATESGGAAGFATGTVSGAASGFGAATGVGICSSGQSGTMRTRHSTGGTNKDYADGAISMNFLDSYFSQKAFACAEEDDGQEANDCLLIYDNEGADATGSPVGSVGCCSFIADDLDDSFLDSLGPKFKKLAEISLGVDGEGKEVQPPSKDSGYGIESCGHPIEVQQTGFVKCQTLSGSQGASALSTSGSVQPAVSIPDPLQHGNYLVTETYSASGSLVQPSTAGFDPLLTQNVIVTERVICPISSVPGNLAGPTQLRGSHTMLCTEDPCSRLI
MPTP block – permeability transition pore inhibition | isolated mouse mitochondria, Ca2+ swelling absorbance, 30 min | inhibition, % at 10 µM | 360,000 tested, 1.4% active | AID 602449;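 active = inhibition of 50% or more, scaled per plate between neutral and stimulator controls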
ADAM17 inh – inhibits human ADAM17. 370,000 tested, 0.83% active. AID 720648. recombinant ADAM17, EDANS/DABCYL FRET peptide cleavage. P78536. inhibition, % at 6.95 µM;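 active = inhibition above the mean of compounds lying between control limits plus 3 SD, set per campaign, cut at about 8.5% in these data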
ADAM10 inh – ADAM10 inhibition, QFRET primary screen. inhibition, % at 7 µM. AID 720582. 370,000 tested, 0.62% active. recombinant ADAM10, EDANS/DABCYL FRET peptide cleavage, 3 h;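 active = inhibition above a per-campaign cutoff equal to the mean of compounds falling between control-based bounds plus 3 SD, cut at about 20% in these data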
MPTP counter – Rhodamine 123 counter-screen of mitochondrial pore hits | inhibition, % at 10 µM | isolated mitochondria, membrane potential, Rhodamine 123 fluorescence | shares compounds with MPTP block | AID 624504 | 5,000 tested, 78% active; in the data active = inhibition above about 22%
MPTP swell DR – dose response confirmation of mitochondrial permeability transition pore inhibitors. 780 tested, 58% active. shares compounds with MPTP block. isolated mitochondria swelling, absorbance. AID 651561. IC50, µM; in the data active = IC50 below about 20 µM
MPTP counter DR – active in counter-screen for permeability transition pore inhibitors | isolated mitochondria counterscreen, fluorescence read-out | shares compounds with MPTP block | IC50, µM | 780 tested, 49% active; in the data active = IC50 below about 80 µM
Large screens that a line does not name were inactive (follow-up assays come after a bar, where shown).

COc1cc(OC)c(OC)cc1CNC(=O)c1cccc(S(=O)(=O)N2CCc3ccccc3C2)c1	MPTP block 98 | MPTP counter 104
CN=C1NC(=O)/C(=C\c2cc(C)n(-c3ccccc3F)c2C)S1	none (no result: KLK7 zymogen act, rCAG binder, DSG3 Ab inh, MPTP block)
O=C(NNC1=C(C(=O)C(F)(F)F)CCC1)c1ccc(Br)cc1	MPTP block 93.0 | MPTP counter 74.6
O=C(NC1CC[C@@]23CCCN2C(=O)CCC[C@H]3C1)c1ccccc1 (some centres undefined)	none (no result: KLK7 zymogen act, rCAG binder, DSG3 Ab inh, MPTP block)
Cc1cc(N2CCN(c3nc4ccccc4s3)CC2)n2ncnc2n1	MPTP block 82.1 | MPTP counter 72.8
Cc1cc(CN2CCCC(C(=O)Nc3cccc(-n4cccn4)c3)C2)cc(C)c1O (centres undefined)	MPTP block 70 | MPTP counter 85
COC(=O)[C@]12C[C@H](CC(=O)NCc3cccc(C(F)(F)F)c3)C(=O)N(Cc3cccc4ccccc34)C1=C[C@H](COCc1ccccc1)O[C@@H]2C	none (no result: DSG3 Ab inh, MPTP block)
CCC(CC)NC(=O)Nc1ccc(F)c(Cl)c1	MPTP block 71 | MPTP counter 84
COc1ccc(NC(=O)c2cc3cc(OC)ccc3oc2=O)cc1	none
CC(=O)c1c(C)[nH]c(C(=O)OCC(=O)Nc2sc3c(c2C#N)CCC(C)C3)c1C (centres undefined)	MPTP block 105.4 | MPTP counter 88.8
O=S(=O)(Nc1ccccc1O)c1ccc(-c2ccccc2)cc1	MPTP block 84.2 | MPTP counter 90.1
Cc1cccc(C)c1-n1nnnc1C(c1cccs1)N1CCN(C/C=C/c2ccccc2)CC1 (centres undefined)	none (no result: DSG3 Ab inh)
O=C(COC(=O)C1(c2ccc(Cl)cc2)CCCC1)NCc1ccco1	none
CCCCc1ccc(-n2nnnc2SCC(=O)Nc2cc(OC)c([N+](=O)[O-])cc2C)cc1	MPTP block 63.6 | MPTP counter 53.5
CCOC(=O)c1ccc(NC(=O)Nc2ccc(Cl)cn2)cc1	none
CCCCn1c(N)c(-c2nc3ccccc3s2)c2c([N+](=O)[O-])nn(C)c(=O)c21	DSG3 Ab inh 85, MPTP block 97 | MPTP counter inactive | MPTP swell DR 12 | MPTP counter DR 6.2
N#Cc1ccc(NC(=O)N2CCC(c3nc4c(nnn4Cc4cccc(Cl)c4)c(=O)[nH]3)CC2)cc1	MPTP block 56 | MPTP counter 28
COc1ccc(-c2nc(-c3cccc(C)c3)nc(N3CCN(C)CC3)c2C#N)cc1	MPTP block 91.0 (no result: DSG3 Ab inh) | MPTP counter inactive | MPTP swell DR inactive | MPTP counter DR inactive
O=C(Nc1ncc2c(n1)-c1ccccc1OC2)c1cccc([N+](=O)[O-])c1	none (no result: DSG3 Ab inh)
COc1ccc(N2CCN(CCNC(=O)Nc3ccc(C)c(Cl)c3)CC2)cc1	none
O=C(O)CN1C(=O)/C(=C/C=C/c2ccccc2)SC1=S	none
CCOC(=O)C1(Cc2ccc(OC)cc2)CCN(S(C)(=O)=O)CC1	none
O=S(=O)(Nc1ccc(S(=O)(=O)N2CCCCCC2)cc1)c1cccs1	none
CCOc1cc(CNCc2ccncc2)cc(Br)c1OCc1ccccc1F	MPTP block 61.2 | MPTP counter 75.7
O=c1oc2ccccc2c(Nc2ccc(Cl)cc2)c1[N+](=O)[O-]	MPTP block 56.5 | MPTP counter 82.5
CCCCCn1c(N)c(-c2nc3ccccc3s2)c2c([N+](=O)[O-])nn(CC)c(=O)c21	MPTP block 97 | MPTP counter inactive | MPTP swell DR 11 | MPTP counter DR <2.5
S=C(NCc1ccncc1)Nc1cc(Cl)cc(Cl)c1	MPTP block 68 | MPTP counter 99
CCOc1ccc(-n2c(SCc3cccc4ccccc34)nnc2-c2ccc(C)cc2)cc1	none (no result: DSG3 Ab inh, MPTP block)
COc1ccc(-c2nc3cc(NC(=O)Cc4ccc(OC)c(OC)c4)ccc3o2)cc1	MPTP block 96 | MPTP counter 90
CC(C)(C)c1ccc(CNc2ccc([N+](=O)[O-])cn2)cc1	MPTP block 56 | MPTP counter 75
Cc1ccc(NC(=O)Nc2ccc(F)c(Cl)c2)cc1	MPTP block 96 | MPTP counter 88
COC(=O)[C@]12C[C@H](CC(=O)N3CCSCC3)C(=O)N(CCc3ccc(OC)c(OC)c3)C1=C[C@H](COCc1ccccc1)O[C@@H]2C	none (no result: DSG3 Ab inh, MPTP block)
CC(C)CC(=O)c1c[nH]c(C(=O)NCC2CCCO2)c1 (centres undefined)	none
S=C(NCCCc1ccccc1)Nc1ccc(Cl)cc1	MPTP block 97.4 | MPTP counter 90.9
COC(=O)c1ccccc1COc1cccn2c(N(C)CC3CC3)c(C)nc12	MPTP block 67 (no result: DSG3 Ab inh) | MPTP counter 97
C[C@H]1NS(=O)(=O)c2cccc(Cl)c2O[C@@H]1c1ccccc1	none (no result: DSG3 Ab inh, MPTP block)
S=C(NCc1ccccc1)Nc1ccc(Cl)cc1	MPTP block 72.2 | MPTP counter 81.0
COc1ccc(CCNC(=O)Cn2nc(-c3ccccc3)ccc2=O)cc1	none (no result: DSG3 Ab inh, MPTP block)
NNC(=O)c1cc2c(N3CCC(Cc4ccccc4)CC3)ncnc2s1	MPTP block 89.2 (no result: DSG3 Ab inh) | MPTP counter 59.4
C[n+]1c2n(c3ccccc31)N=C(c1cc(C(C)(C)C)c(O)c(C(C)(C)C)c1)CS2	MPTP block 93.6 | MPTP counter 102.7
c1ccc2c(c1)OCC(CNc1ncnc3sccc13)O2 (centres undefined)	MPTP block 99 | MPTP counter 103
COc1ccc(-c2cc3ccccc3oc2=O)cc1	none
Cc1ccccc1NC(=O)c1ccc(CN2CCC(Cc3ccccc3)CC2)cc1	MPTP block 56 | MPTP counter inactive | MPTP swell DR 12 | MPTP counter DR 36
CC1CN(Cc2c(O)ccc3c2oc(=O)c2ccccc23)CC(C)O1 (centres undefined)	none
CC(=O)C1=C(C)N(Cc2ccc(F)cc2)C(=S)NC1c1cccc(F)c1 (centres undefined)	none (no result: DSG3 Ab inh, MPTP block)
CC(C)(c1ccccc1)c1ccc(OCC(O)CNC2CCN(Cc3ccccc3)CC2)cc1 (centres undefined)	MPTP block 68 | MPTP counter inactive
CC(=O)Nc1ccc(NC(=O)CSc2nnc(-c3n[nH]c4c3CCC4)n2N)cc1	none (no result: DSG3 Ab inh, MPTP block)
S=C(Nc1ccccc1)Nc1ccc(OCc2ccccc2)cc1	none
CC(=O)c1ccc(NC(=O)CSc2ccc(-c3ccc4c(c3)OCO4)nn2)cc1	none
CC1Sc2ccc(S(=O)(=O)N3CCC(C(=O)Nc4ccc(Cl)cc4)CC3)cc2NC1=O (centres undefined)	MPTP block 99 | MPTP counter 100
O=C(COC(=O)c1ccccc1O)NC(=O)NCc1ccccc1	none
COc1ccc(N)cc1CN1CCN(c2ncc(Cc3ccccc3)cn2)CC1	none (no result: DSG3 Ab inh, MPTP block)
Cc1ccc(CNC(=S)NC2CCC(C(C)(C)C)CC2)cc1 (centres undefined)	MPTP block 51 (no result: DSG3 Ab inh) | MPTP counter 106
CC(C)(Oc1ccc(Cl)cc1)C(=O)NCC1CCCO1 (centres undefined)	none
CCOC(=O)[C@@]12CCCC3=C1N(CCC3)C(=O)[C@H]2CC(=O)N1CCSCC1	none (no result: DSG3 Ab inh, MPTP block)
CCN1C(=O)S/C(=C/c2ccc(Sc3nc4ccccc4[nH]3)o2)C1=O	MPTP block 80 | MPTP counter 76
CC(=O)c1c(C)[nH]c(C(=O)OCc2ccc(F)cc2Cl)c1C	MPTP block 78 | MPTP counter 69
CCOc1nc2ccccc2cc1C=O	none
Cc1ccc(C(=O)Nc2cc([N+](=O)[O-])ccc2C)cc1	none
